Common to all, as to experiment: thermal shift delta Tm vs DMSO control; higher = stronger stabilization (binding)
Holding throughout (conditions): 12.5 µM; protein concentration 2 µM

The test system of one assay is LOC_OS01G01410-cb001. In a few lines: (§1)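 The melting temperature shift given here is a triplicate mean, measured against protein that received only DMSO. Melting temperatures came from Boltzmann fits of differential scanning fluorimetry data on E. coli-expressed, purified rice kinase domain constructs. Each 19.5 μl well contained 2 μM kinase, 100 mM potassium phosphate pH 7.5, 150 mM NaCl, 10% glycerol, 5 × SYPRO Orange and compound in DMSO. Plates were scanned from 25°C to 95°C at 0.05°C/s.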

Another assay concerns LOC_OS01G02750-cb003. Put shortly: as §1
In a further assay the test system is LOC_OS01G10900-cb004. Put shortly:
as §1

Another assay has as its system LOC_OS01G13800-cb001. In a few lines: as §1
The subject of the next assay is LOC_OS01G14860-cb001. Put shortly:
as §1

For the next assay, the system named is LOC_OS01G21960-cb002. Put shortly:
as §1

In the next assay the test system is LOC_OS01G39600-cb002. Put shortly: as §1
In another assay the test system is LOC_OS01G48390-cb002. Put shortly: as §1
The test system of the next assay is LOC_OS01G51400-cb002. Put shortly: as §1
The next assay has as its system T1, LOC_OS01G52050-cb004.
T1 sequence (whole entry): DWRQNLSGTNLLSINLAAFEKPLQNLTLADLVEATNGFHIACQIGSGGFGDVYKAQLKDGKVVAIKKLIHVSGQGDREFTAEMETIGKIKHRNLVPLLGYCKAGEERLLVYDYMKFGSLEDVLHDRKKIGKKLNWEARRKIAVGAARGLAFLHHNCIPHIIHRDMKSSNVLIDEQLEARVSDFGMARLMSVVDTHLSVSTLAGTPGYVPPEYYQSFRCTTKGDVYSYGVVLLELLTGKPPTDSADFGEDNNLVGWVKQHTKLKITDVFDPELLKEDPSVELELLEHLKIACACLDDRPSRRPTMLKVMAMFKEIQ
Put shortly: as §1

As for `CC(C)n1nc(-c2ccc3oc(N)nc3c2)c2c(N)ncnc21`, the “thermal shift delta Tm” value in the assay on LOC_OS01G01410-cb001 was 0.59 °C; in the assay on LOC_OS01G02750-cb003, 1.42 °C; in the assay with LOC_OS01G10900-cb004, 0.77 °C; in the assay on LOC_OS01G13800-cb001, -0.13 °C; in the assay on LOC_OS01G14860-cb001, 0.42 °C; in the assay with LOC_OS01G21960-cb002, 0.3 °C. Moreover, the “thermal shift delta Tm” value in the assay on LOC_OS01G39600-cb002 was -0.69 °C; in the assay on LOC_OS01G48390-cb002 it was 1.9 °C; with LOC_OS01G51400-cb002, 0.43 °C; with LOC_OS01G52050-cb004 it was 0.95 °C.
With `COc1ccccc1-c1cc(Nc2cccc(CS(N)(=O)=O)c2)ncn1`, the “thermal shift delta Tm” value is 0.57 °C in the assay on LOC_OS01G01410-cb001; 1.83 °C in the assay with LOC_OS01G02750-cb003; -0.11 °C in the assay on LOC_OS01G10900-cb004; 0.56 °C with LOC_OS01G13800-cb001; 1.07 °C with LOC_OS01G14860-cb001; 1.02 °C in the assay with LOC_OS01G21960-cb002. For the same molecule, the “thermal shift delta Tm” value in the assay with LOC_OS01G39600-cb002 was -0.27 °C; in the assay on LOC_OS01G48390-cb002, 0.79 °C; with LOC_OS01G51400-cb002, 0.36 °C; in the assay with LOC_OS01G52050-cb004, 0.9 °C.
In the case of `COc1cc2c(Oc3ccc(NC(=O)C4(C(=O)Nc5ccc(F)cc5)CC4)cc3F)ccnc2cc1OCCCN1CCOCC1`, the “thermal shift delta Tm” value was 2.26 °C in the assay with LOC_OS01G01410-cb001; 3.47 °C in the assay on LOC_OS01G02750-cb003; 1.69 °C in the assay with LOC_OS01G10900-cb004; -0.35 °C in the assay with LOC_OS01G13800-cb001; 1.69 °C in the assay on LOC_OS01G14860-cb001; 0.4 °C with LOC_OS01G21960-cb002. Also, the “thermal shift delta Tm” value with LOC_OS01G39600-cb002 was found to be 0.45 °C; with LOC_OS01G48390-cb002, 6.85 °C; in the assay with LOC_OS01G51400-cb002, 0.19 °C; with LOC_OS01G52050-cb004, 4.66 °C.
On to `O=C1c2c(O)cc(O)cc2OC(c2ccc(O)c(O)c2)C1O` (stereo not given) [Taxifolin (Dihydroquercetin)], for which the “thermal shift delta Tm” value was found to be 0.87 °C with LOC_OS01G01410-cb001; 0.83 °C with LOC_OS01G02750-cb003; 0.4 °C with LOC_OS01G10900-cb004; 0.01 °C with LOC_OS01G13800-cb001; 0.34 °C with LOC_OS01G14860-cb001; 0.61 °C in the assay on LOC_OS01G21960-cb002. Further, the “thermal shift delta Tm” value with LOC_OS01G39600-cb002 amounted to 0.19 °C; in the assay on LOC_OS01G48390-cb002, 0.17 °C; in the assay with LOC_OS01G51400-cb002, 0.11 °C; with LOC_OS01G52050-cb004, 0.49 °C.
On to `O=C1NCCc2[nH]c(-c3ccncc3)cc21`, for which the “thermal shift delta Tm” value in the assay on LOC_OS01G01410-cb001 was 0.69 °C; with LOC_OS01G02750-cb003, -0.36 °C; in the assay on LOC_OS01G10900-cb004, 0.12 °C; in the assay with LOC_OS01G13800-cb001, 0.78 °C; with LOC_OS01G14860-cb001, 5.61 °C; with LOC_OS01G21960-cb002, 2.12 °C. For the same molecule, the “thermal shift delta Tm” value is -0.24 °C in the assay on LOC_OS01G39600-cb002, 0.48 °C in the assay on LOC_OS01G48390-cb002, 0.19 °C in the assay on LOC_OS01G51400-cb002 and 1.31 °C in the assay on LOC_OS01G52050-cb004.
As for `CCc1cncnc1N1CCN(Cc2nc3ccc(C(F)(F)F)cc3[nH]2)CC1`, the “thermal shift delta Tm” value came to 0.68 °C in the assay on LOC_OS01G01410-cb001; 1.15 °C in the assay on LOC_OS01G02750-cb003; 0.36 °C in the assay on LOC_OS01G10900-cb004; 0.07 °C in the assay on LOC_OS01G13800-cb001; 0.3 °C in the assay with LOC_OS01G14860-cb001; 0.83 °C with LOC_OS01G21960-cb002. Moreover, the “thermal shift delta Tm” value in the assay with LOC_OS01G39600-cb002 was -0.18 °C; in the assay with LOC_OS01G48390-cb002, 0.61 °C; in the assay with LOC_OS01G51400-cb002, 0.42 °C; in the assay on LOC_OS01G52050-cb004 it was 0.17 °C.
Turning to `CC1(C)C=Cc2c(ccc3c2OC[C@@H](c2ccc(O)cc2O)C3)O1` [Glabridin], the “thermal shift delta Tm” value in the assay on LOC_OS01G01410-cb001 was 0.95 °C; with LOC_OS01G02750-cb003, 3.18 °C; in the assay with LOC_OS01G10900-cb004, 2.07 °C; with LOC_OS01G13800-cb001, 0.08 °C; in the assay with LOC_OS01G14860-cb001, 1.32 °C; in the assay with LOC_OS01G21960-cb002, 1.14 °C. Further, the “thermal shift delta Tm” value with LOC_OS01G39600-cb002 turned out to be 2.12 °C; with LOC_OS01G48390-cb002 it was 1.81 °C; in the assay with LOC_OS01G51400-cb002 it was 1.35 °C; with LOC_OS01G52050-cb004, 4.83 °C.
In the case of `CCc1cc(Nc2nccc(-c3c(-c4ccc(OC)c(C(=O)Nc5c(F)cccc5F)c4)nc4ccccn34)n2)c(OC)cc1N1CCC(N2CCN(S(C)(=O)=O)CC2)CC1`, the “thermal shift delta Tm” value with LOC_OS01G01410-cb001 was 1.23 °C; in the assay on LOC_OS01G02750-cb003, -0.77 °C; in the assay on LOC_OS01G10900-cb004, 0.34 °C; in the assay with LOC_OS01G13800-cb001 it was 0.56 °C; in the assay on LOC_OS01G14860-cb001 it was 0.33 °C; in the assay with LOC_OS01G21960-cb002, 1.05 °C. For the same molecule, the “thermal shift delta Tm” value with LOC_OS01G39600-cb002 is 1.04 °C; in the assay on LOC_OS01G48390-cb002, 0.41 °C; in the assay with LOC_OS01G51400-cb002, 0.3 °C; with LOC_OS01G52050-cb004 it was 0.04 °C.
`CC(C)(C)c1cc(NC(=O)Nc2ccc(-c3cn4c(n3)sc3cc(OCCN5CCOCC5)ccc34)cc2)no1` [Quizartinib (AC220)]: the “thermal shift delta Tm” value with LOC_OS01G01410-cb001 was -0.06 °C; in the assay on LOC_OS01G02750-cb003, 0.83 °C; with LOC_OS01G10900-cb004, 0.82 °C; in the assay on LOC_OS01G13800-cb001 it was 0.79 °C; with LOC_OS01G14860-cb001, 0.25 °C; in the assay on LOC_OS01G21960-cb002 it was 1.03 °C. Also, the “thermal shift delta Tm” value is 0.27 °C in the assay on LOC_OS01G39600-cb002, 0.74 °C in the assay on LOC_OS01G48390-cb002, -0.16 °C with LOC_OS01G51400-cb002 and 0.84 °C with LOC_OS01G52050-cb004.
`CCCNC(=O)Nc1ccc(Oc2ncnc3cc(OC)c(OC)cc23)cc1Cl`: the “thermal shift delta Tm” value with LOC_OS01G01410-cb001 was 0.04 °C; in the assay on LOC_OS01G02750-cb003 it was 0.33 °C; in the assay with LOC_OS01G10900-cb004 it was -0.21 °C; in the assay with LOC_OS01G13800-cb001 it was -0.35 °C; with LOC_OS01G14860-cb001 it was -0.27 °C; with LOC_OS01G21960-cb002, 0.37 °C. In addition, the “thermal shift delta Tm” value is 0.76 °C in the assay with LOC_OS01G39600-cb002, 0.53 °C with LOC_OS01G48390-cb002, -0.13 °C in the assay on LOC_OS01G51400-cb002 and 1.02 °C in the assay with LOC_OS01G52050-cb004.

These data come from the supplement of paper PMC9694430.
